Source: PubChem BioAssay (National Center for Advancing Translational Sciences (NCATS))
Most compounds without a hit are left out; they make up all but 3.1% or so of the library.
Mito fusion yeast: blocks mitochondrial division or promotes mitochondrial fusion | S. cerevisiae fusion-defective mutant growth rescue, CellTiterGlo 48 h | Potency, µM (series often up to 46.1 µM), for inactives: top-dose growth rescue (activation), actives largely listed as activators | hit rate 0.23% among 320,000 | AID 485298; also: % of control where 0% means no effect; nearly all actives have a fitted effect of over 45% in size
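Read-out: ATP-based luminescence (CellTiterGlo, 10 min ambient) reporting growth of fusion-defective ts yeast after 48 hours at 37C on glycerol/ethanol YPEG medium in the presence of compound.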
rTrxR1 inhibitor: rat TrxR1 inhibition | O89049 | recombinant rTrxR1, NADPH fluorescence consumption, selenite substrate | Potency, µM (doses to about 114 µM), without a hit: at the highest dose activity change, negative = inhibition, actives largely listed as inhibitors | hit rate 1% among 390,000 | AID 588453; also: % is scaled to controls: 0 for no effect and ±100 for the full control effect; nearly all actives have a fitted effect of over 65% in size
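Rat TrxR1 (90 nM in the dispensed reagent) was pre-reduced with 400 uM NADPH for 5 min at room temperature, then incubated with compound for 15 min. After 400 uM selenite was added, NADPH fluorescence (Ex 340/Em 450 nm) was followed for 8 min.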
A549 viability: A549 cytotoxicity, counter-screen for Nrf2 inhibitors; A549 ARE-Fluc cells, CellTiter-Fluor viability, 18-24 h; Potency, µM (series often up to 46 µM), for inactives: at the top dose activity change, negative = cytotoxicity, most hits filed as inhibitors; hit rate 0.16% among 390,000; AID 504648; also: % is scaled to controls: 0 for no effect and ±100 for the full control effect
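A549 ARE-Fluc cells in 5% FBS OPTI-MEM, 5000 cells/well, rested 2 h then exposed to compounds in concentration-response for 18-24 h at 37 °C. Viability by CellTiter-Fluor fluorescence (Ex 405/Em 525) after 30 min; luciferase luminescence (BugLite, 15 min, RT) read afterwards.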
IDH1 R132H inh: blocks human mutant IDH1 R132H enzyme | IDH1-R132H enzyme, NADPH consumption, diaphorase/resazurin fluorescence | Potency, µM (titrated, usually from 76.6 µM), inactives show top-dose activity change, negative = inhibition, usual class: inhibitors | hit rate 0.093% among 390,000 | AID 602179; also: % is scaled to controls: 0 for no effect and ±100 for the full control effect; nearly all actives have a fitted effect of over 65% in size
Target sequence (O75874 whole entry R132H, stated change not applied): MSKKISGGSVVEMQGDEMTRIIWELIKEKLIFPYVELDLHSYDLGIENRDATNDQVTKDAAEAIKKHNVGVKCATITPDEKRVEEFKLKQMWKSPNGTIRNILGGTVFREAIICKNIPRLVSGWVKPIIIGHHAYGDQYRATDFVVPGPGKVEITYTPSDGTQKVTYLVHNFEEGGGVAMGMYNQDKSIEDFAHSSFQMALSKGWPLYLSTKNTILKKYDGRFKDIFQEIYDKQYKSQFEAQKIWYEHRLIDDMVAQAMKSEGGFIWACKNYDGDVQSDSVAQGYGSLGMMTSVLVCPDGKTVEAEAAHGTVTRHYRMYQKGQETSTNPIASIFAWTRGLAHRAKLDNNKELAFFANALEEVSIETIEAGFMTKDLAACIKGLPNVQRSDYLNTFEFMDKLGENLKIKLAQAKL
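IDH1-R132H (0.5 ug/mL) preincubated 30 min with compound, then NADPH (0.016 mM) and alpha-KG (2 mM) added; 80 min at RT, pH 7.5. Remaining NADPH coupled via diaphorase/resazurin to fluorescence (540/590 nm); concentration-response curves normalized to no-enzyme control.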
Nrf2 inh: Nrf2 pathway inhibition; AID 504444; A549 ARE-Fluc reporter, luciferase luminescence, 18-24 h; hit rate 2.1% among 360,000; Potency, µM (doses to about 46 µM), for inactives: top-dose activity change, negative = inhibition, actives largely listed as inhibitors; also: % is scaled to controls: 0 for no effect and ±100 for the full control effect; nearly all actives have a fitted effect of over 60% in size
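Reporter: ARE-Fluc in A549. Exposure: 18-24 h, 37 °C, 5% CO2, 5% FBS OPTI-MEM. Readouts: fluorescent cytotoxicity (CellTiter-Fluor), then luminescent Nrf2 signal after BugLite.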
TrxR1 substrate: rat thioredoxin reductase 1 substrate activity. O89049. purified TrxR1 substrate turnover, NADPH consumption readout. Potency, µM (doses to about 114 µM), for inactives: top-dose activity change, negative = substrate turnover. hit rate 0.01% among 390,000. AID 588456; also: % is scaled to controls: 0 for no effect and ±100 for the full control effect; nearly all actives have a fitted effect of over 50% in size
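Rat TrxR1, dispensed at 90 nM, was prereduced with 400 uM NADPH (final) for 5 min at ~22 deg C, then incubated with compound 15 min before 400 uM selenite. A first-read NADPH fluorescence drop versus no-compound background flagged substrates.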
Numbers without * were called inactive; ? = inconclusive; . = no result given; [ ] = remark or other dose. Calls follow the shape of the dose curve; as a rule, active = well fitted curve in the direction sought with a large enough effect; inconclusive = small, poorly fitted or top-dose-only effect, or another doubt; inactive = no such curve, though single readings can be large; an effect the other way counts as inactive or inconclusive. Potency is read from the fitted curve at half-maximal effect.

SMILES	Mito fusion yeast	rTrxR1 inhibitor	A549 viability	IDH1 R132H inh	Nrf2 inh	TrxR1 substrate
O=C(CSc1nnc(-c2ccco2)n1CC1CCCO1)c1ccc(F)cc1 (stereo not drawn)	-4.3%	15.8µM*	0.8%	-2.5%	-4.0%	-0.8%
Cc1ccccc1Nc1nnc(SCc2cc([N+](=O)[O-])cc3c2OCOC3)s1	20.5%	-4.0%[57.1 µM]	-0.6%	10.5%	25.9µM*	3.4%[57.1 µM]
CCN1CCc2c(sc(NC(=S)NC(=O)c3ccccc3)c2C#N)C1	-6.1%	17.8µM*	?	-2.8%	29.7%	-8.3%
Cc1ccc(-n2nnnc2SCC(=O)NCC2CCCO2)cc1C (stereo not drawn)	-5.6%	8.0%	0.5%	-1.0%	-14.4%	-0.8%
Cc1ccc(-c2nc(CN(C)Cc3cccc4cnccc34)c(C)o2)s1	-0.6%	14.1%	-2.0%	2.0%	23.1µM*	5.9%
CS(=O)(=O)N(Cc1ccc(Cl)cc1)c1ccc(C(=O)Nc2cccnc2)cc1	7.4%	-19.5%[57.1 µM]	-18.8%	0.1%	16.4µM*	-3.9%[57.1 µM]
COc1cccc(C(=O)NN2C(=O)C3C4C=CC(O4)C3C2=O)c1 (stereo not drawn)	-0.6%	28.2µM*	-8.7%	-3.2%	2.8%	-3.2%
O=C(CN1CCCC1)Nc1ccccc1C(=O)c1ccccc1	-3.4%	21.1%	14.8%	-1.8%	2.3%	2.8%
CN(C)C(=O)/C=C\c1cn(-c2ccccc2)nc1-c1ccc2c(c1)OCCO2	17.8µM*	-14.3%	-4.7%	-4.5%	?	-5.1%
c1ccc(-c2csc(NNC3=NCCCCC3)n2)cc1	3.9%	13.3%[57.1 µM]	?	-24.8%	?	-9.9%[57.1 µM]
O=c1oc2ccccc2c(N2CCCCC2)c1CN1CCCC1	0.8%	4.8%	0.5%	2.4%	-5.7%	3.6%
COC(=O)c1ccc(C2c3c(oc4ccc(C)cc4c3=O)C(=O)N2Cc2ccc3c(c2)OCO3)cc1 (stereo not drawn)	.	19.4%	-8.1%	29.2%	4.3%	6.4%
CCCC(=O)NC1CCCc2c1cnn2-c1ccc(C)c(C)c1 (stereo not drawn)	3.7%	27.2%[2.29 µM]	0.1%	0.0%	-29.4%	-4.2%
CCOC(=O)c1cnc(SCC(=O)Nc2sc(C)c(C)c2C#N)nc1N	0.4%	22.0%	?	7.8%	9.2µM*	5.0%
COc1cc(CNc2ccc(N3CCN(C(C)=O)CC3)cc2)ccc1OCc1ccc(F)cc1	0.9%	-11.4%	-18.9%	-4.9%	16.4µM*	-0.9%
COc1ccc(-c2nc3c(=O)n(C)c(=O)nc-3n(C)n2)cc1	.	?	1.64µM*	.	1.46µM*	?
COc1ccc(CCNC(=O)Cn2c(=O)nc(-c3ccccc3F)c3cc(Cl)ccc32)cc1OC	.	6.9%[57.1 µM]	?	6.2%	.	-1.6%[57.1 µM]
CCCCCc1ccc(-c2ccc(/C=C/C(=O)O)cc2)nc1	12.6µM*	-3.1%	-10.3%	10.9%	?	7.5%
O=C(C[n+]1cnn(CC(=O)c2ccc(Cl)cc2Cl)c1)c1ccc([N+](=O)[O-])cc1	0.0%	50.1µM*	-7.4%	4.5%	-22.5%	-7.0%
COc1cccc(CNCCCSc2nnnn2C)c1OC	.	-10.5%	-7.6%	17.3%	4.8%	-4.5%
Cc1cc(OC(C)C(=O)Nc2ccncc2)ccc1Cl (stereo not drawn)	-0.3%	18.6%	-3.0%	-0.7%	18.4µM*	5.1%[2.29 µM]
CCN1CCOC(=O)C1CC(=O)Nc1ccc(Br)cc1 (stereo not drawn)	.	70.8µM*	-1.0%	24.0%	-0.7%	6.6%[11.4 µM]
O=C(NCCc1nc2ccccc2n1Cc1ccccc1)c1ccco1	.	26.1%	-2.0%	10.1%	3.3%	24.2%
O=C(O)c1cc2ccccc2c(Cc2c(O)c(C(=O)O)cc3ccccc23)c1O	.	9.3%	.	.	.	3.7%
O=C(/C=C/c1ccco1)Nc1cccnc1Cl	-1.8%	15.8µM*	?	-8.1%	?	0.6%
SMILES	Mito fusion yeast	rTrxR1 inhibitor	A549 viability	IDH1 R132H inh	Nrf2 inh	TrxR1 substrate
CN(C)c1ccc(/C=C2/C[N+](C)(C)C/C(=C/c3ccc(N(C)C)cc3)C2=O)cc1	.	-0.2%[11.4 µM]	14.6µM*	14.3%	?	-0.2%[11.4 µM]
Cc1ccc(-c2nnc(N3CCN(C(=O)c4ccco4)CC3)c3ccccc23)cc1	18.3%	56.2µM*	-10.3%	-1.0%	-16.7%	-4.6%
CSc1ncc(Cl)c(C(=O)Nc2nnc(SC)s2)n1	18.8%	12.8%[57.1 µM]	-6.9%	-2.4%	-8.0%	-10.3%
CC(=O)Nc1cc(O)c2nonc2c1O	.	5.62µM*	6.51µM*	.	20.6µM*	3.16µM*
O=C(NC(=S)Nc1cccnc1)c1ccccc1	3.4%	-60.2%	-2.8%	3.9%	?	-17.8%[57.1 µM]
O=C(Nc1ccc(OC(F)F)cc1)c1nc(SCc2ccccc2F)ncc1Cl	.	-3.4%	.	.	.	-4.0%
COc1ccc(NC(=O)c2cc3ccc(O)cc3o/c2=N\O)cc1	1.5%	3.4%	?	-4.7%	2.06µM*	-5.9%
O=C(O)c1ccc(-n2cccn2)c([N+](=O)[O-])c1	0.7%	56.2µM*	-2.4%	1.0%	-2.6%	-13.4%
O=[N+]([O-])c1cc2c(c(CSc3nnc(Nc4ccccc4)s3)c1)OCOC2	-0.2%	-11.8%	-9.1%	1.1%	-10.7%	-2.0%
CCCCCNC(=O)c1cc2c(=O)n3ccccc3nc2n1C	.	55.9%	-2.8%	-4.1%	18.4µM*	247.5%
CCOc1ccc(N2C(=O)CC(NCC#N)C2=O)cc1 (stereo not drawn)	-3.0%	22.4µM*	2.6%	-6.7%	12.1%	2.9%
